The record followed here is PubChem BioAssay (NCI).

Structures are written as SMILES. About 83,000 compounds went through this panel and 20% of them were active in at least one assay; those are over-represented in the sample as a whole.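 Compound tested at a single concentration for 48 hours in 96-well plates; a percent growth value below 10 was scored as active.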 Values without a mark were called inactive. Activity calls are given as the source filed them.

For the test, the system named is NCI-H522 lung. Briefly: NCI-60 one-dose screen, 48 h (100 = growth as untreated, 0 = no growth, -100 = all killed). The following applies: 10 µM unless noted. The protocol:
Growth inhibition of the NCI-H522 human Non-Small Cell Lung tumor cell line is measured as a screen for anti-cancer activity. Cells are grown in 96 well plates and exposed to the test compound for 48 hours. Compounds are tested at a single concentration, which is 10^-5 M for most compounds. The reported endpoint is percent growth (GI% or GIPRCNT), where numbers from 0 - 100% represent growth inhibition, and numbers from -100% - 0 represent cell death. For example, a value of 40 represents 60% growth inhibition. A value of 0 means no net growth occurred over the course of the experiment. A value of -40 indicates 40% of cells at the beginning of the experiment died by the end of the experiment. A value of -100 means all cells are dead at the end of the experiment.
NCI-60 Human Tumor Cell Lines Screen was performed using the standard one-dose NCI protocol, which is described in more detail at https://dtp.cancer.gov/discovery_development/nci-60/default.htm.
Compounds with GIPRCNT values below 10 were considered active. Activity score was based on GIPRCNT using the following formula: […]
Score is 0 for GIPRCNT values of 100 or above, 50 for GIPRCNT values of 0, and 100 for GIPRCNT values of -100.
Turning to `Cn1cc(-c2nc(-c3c[nH]c4ncccc34)cs2)c2cc(F)ccc21`, the growth is 22%.

Consider `NS(=O)(=O)c1ccc(CCNC(=O)/C=C/c2ccc(Cl)cc2)cc1`, for which the growth was 89.8%.

With `N#CCCCCCn1c2ccccc2c2c3[nH]c(=O)[nH]c(=O)c3c3c4ccccc4n(CCCCCC#N)c3c21`, the growth was 44.9%.

For `N#CC1=C(N)Oc2ccc3ccccc3c2C1c1ccccc1Cl` (stereo not given), the growth is 34.4%.

On to `COc1cc(OC)c2c(c1)c1nc3cc(C)c(C)cc3nc1n2CCN(C)C`, for which the growth is 79.2%.

Take `C[C@@H](C(=O)O)c1ccc2c3cc(Cl)ccc3n(Cc3cc(=O)oc4ccc(Cl)cc34)c2c1`: the growth was 90.7%.

On to `CCCCC[C@H]1C/C=C2/C(=O)C=C[C@@H]2C/C=C\CCCC(=O)O[C@@H](CCCCC)C/C=C2/C(=O)C=C[C@@H]2C/C=C\CCCC(=O)O1`, for which the growth was -81.7% (active).

As for `CC(Cc1ccco1)C(=O)NC(N)=O` (stereo not given), the growth was 97.4%.

Regarding `CN(C)c1ccc(N)c2ccccc12`, the growth is 80.1%.

Turning to `O=C(NC1=CC(=O)c2ccccc2C1=O)c1ccccc1`, the growth is -48.8% (active).

For `O=C(O)c1cccc2c1C(=O)N(c1ccc3c(c1)Cc1ccccc1-3)C2=O`, the growth is 92.3%.

With `COc1ccc(-c2cc(-c3c(C)oc4cc5occc5c(OC)c4c3=O)nc(N)c2C#N)cc1OC`, the growth was 47.1%.

Regarding `COc1cc(-c2c(C#N)c(-c3cccs3)nc3c2c(-c2ccccc2)nn3-c2ccccc2)ccc1O`, the growth was 69.8%.

Consider `CC1(C)c2ccccc2C(=O)C1(Br)Cc1ccccc1` (stereo not given), for which the growth was 83.1%.

For the compound `O=P(O)(c1ccccc1)c1ccccc1I`, the growth is 80.7%.

Consider `COc1ccc(C(=O)c2cc(OC)c(OC)c(OC)c2)cc1/C=C/C(=O)c1cc(OC)c(OC)c(OC)c1`, for which the growth was 84%.

As to `O=C(N/N=C/c1ccccc1SSc1ccccc1/C=N/NC(=O)c1ccccc1)c1ccccc1`, the growth was 54%.

As for `CC(=O)Oc1ccccc1C(=O)/C=C/c1cccc([N+](=O)[O-])c1`, the growth is 55.9%.

As for `COc1ccccc1-n1cnc(N)c1C(=O)c1cc(OC)c(OC)c(OC)c1`, the growth is 1.87% (active).

As to `COc1ccc(/C=C/C(=O)NCC(C)O)cc1` (stereo not given), the growth was 85%.

Turning to `COc1cccc2c1C(=O)c1c(O)c3c(c(O)c1C2=O)C[C@@](O)(C(=O)CO)C[C@@H]3OC1C[C@H](N)[C@H](O)[C@H](C)O1` (stereo not given in full), the growth is -61.1% (active).

Regarding `CC(c1ccccc1)N1C(=O)C(C2SC(=S)N(C(C)c3ccccc3)C2=O)SC1=S` (stereo not given), the growth is 77.5%.

For the compound `CC(C)=CCC/C(C)=C/CC/C(C)=C/CSC[C@H](NC(=O)CCCCCN1CCN(C)CC1)C(=O)NC1CCCCCC1`, the growth was 59.8%.

Regarding `C=CC(=O)N[C@H](Cc1ccc(-c2cc(Cl)cc(Cl)c2)cc1)[C@H](O)[C@@H](O)C(=O)O`, the growth was 59.1%.

With `CC/C=C\C[C@H]1CC=C2C(=O)C=C[C@@H]2CC=CCCCC(=O)O[C@@H](CCCCC)CC=C2C(=O)C=C[C@@H]2CC=CCCCC(=O)O[C@@H](CCCCC)CC=C2C(=O)C=C[C@@H]2CC=CCCCC(=O)O[C@@H](CCCCC)CC=C2C(=O)C=C[C@@H]2CC=CCCCC(=O)O1`, the growth was -16.2% [7.9 µM] (active).

For `Cc1ccc2[nH]cc(-c3nc(-c4cn(C)c5ncccc45)cs3)c2c1`, the growth was 86.5%.

Regarding `c1cnc2[nH]cc(-c3csc(-c4cn(CCCN5CCCCC5)c5ccccc45)n3)c2c1`, the growth was 79.2%.

On to `COc1ccc2nc(-c3cc(-c4cc(OC)c(OC)c(OC)c4)n[nH]3)[nH]c2c1`, for which the growth was -15.1% (active).

`NCCNc1nc(-c2ccccc2)nc2nc(-c3ccccc3)oc12`: the growth was 105%.

For the compound `CCCCC[C@H]1CC=C2C(=O)C(Cl)=C[C@@H]2CC=CCCCC(=O)O[C@@H](CCCCC)CC=C2C(=O)C(Cl)=C[C@@H]2CC=CCCCC(=O)O[C@@H](CCCCC)CC=C2C(=O)C(Cl)=C[C@@H]2CC=CCCCC(=O)O1`, the growth was 25.1% [8 µM].

With `CC1(C)C(=O)/C(=C\c2ccccn2)C[C@]2(C)[C@H]3CC[C@@H]4[C@@H](C(=O)/C=C/c5ccccn5)CC[C@@]4(C)[C@]3(C)CC[C@@H]12`, the growth was -23.3% (active).

`COc1ccc2[nH]cc(-c3nc(-c4c[nH]c5ncccc45)cs3)c2c1`: the growth was 31.3%.

As to `Cc1csc(-c2ccc3c(c2)COC3(CCCN(C)C)c2ccc(F)cc2)c1` (stereo not given), the growth was -38.8% (active).

Turning to `CCOc1ccc(NC(=O)c2ccoc2COc2ccccc2)cc1`, the growth was 93.9%.

For `CC(=O)O[C@@H]1CCN2C(=O)N(C)c3ccccc3[C@@H]2C1`, the growth is 96.4%.

On to `O=C(/C=C/c1cccc2ccccc12)Nc1ncc(Cc2ccccc2)s1`, for which the growth was 34.5%.

In the case of `O=C1c2ccccc2NC(c2cn(-c3ccccc3)nc2-c2cccnc2)N1Cc1ccccc1` (stereo not given), the growth is 78.4%.

Take `Nc1c2c(nc3ccc(Cl)cc13)CC(c1ccccc1)CC2=O` (stereo not given): the growth is 41.1%.

Regarding `OCC12CCCC(CO)(COC1)C2O` (stereo not given), the growth is 111%.

In the case of `COC(=O)c1cc(=O)nc(N/N=C/c2ccc(C)cc2)s1`, the growth was 91.9%.
